According to the supplement of paper PMC7156485:
± gives the standard deviation of the averaged measurements.

Legend:
Conditions in all cases: concentration: 10 µM; 24 h
[1] = system: HCC1569; assay: cell number relative to DMSO (% of DMSO); higher = more cells (less growth inhibition / toxicity)
Outline: (§1)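 HCC1569 and TDF cells (800 per well, 384-well plates, RPMI with 10% FBS) were treated with compounds at 10 µM for 24 h at 37 °C, in triplicate. Cells were fixed in 3.7% formaldehyde and stained with a rabbit anti-H1.0 antibody, an AlexaFluor 647 secondary and DAPI; six fields per well were imaged at ×10. H1.0 nuclear intensity or cell number is expressed as percent of the plate DMSO control, taking the median of replicates. HCC1569 values were smoothed for positional effects.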

[2] = system: TDF; assay: as above
Outline: as §1

[3] = system: TDF; assay: H1.0 immunofluorescence intensity relative to DMSO (% of DMSO); higher = stronger H1.0 induction, active = 120 or more
Outline: as §1

[4] = system: HCC1569; assay: H1.0 immunofluorescence intensity relative to DMSO (% of DMSO); higher = stronger H1.0 induction, active = 140 or more
Outline: as §1
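For H1.0 immunofluorescence intensity relative to DMSO in this document: TDF is a line of transformed human dermal fibroblasts of mesenchymal origin.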
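For cell number relative to DMSO in this document: TDF denotes transformed human dermal fibroblasts of mesenchymal origin.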

| SMILES | cell number [1] | cell number [2] | H1.0 immunofluorescence intensity [3] | H1.0 immunofluorescence intensity [4] |
| --- | --- | --- | --- | --- |
| CC(C)c1cc2c(c(O)c1O)C1(C(=O)O)CCCC(C)(C)C1CC2 (configuration not stated) [Carnosic acid] | 96.8 | 99.9 | 95.3 (inactive) | 103 (inactive) |
| O=C1C=C2C(=CCOC2O)O1 (configuration not stated) [Patulin] | 22.4 | 8.4 | 224 (active) | 132 (inactive) |
| CC1OC(=O)C2CC3CCCCC3C(C=CC3CCCC(C)N3C)C12 (configuration not stated) [Himbacine] | 103 | 107 | 92.4 (inactive) | 87.4 (inactive) |
| NC(=NN=Cc1ccc(-c2cccc([N+](=O)[O-])c2)o1)N[N+](=O)[O-] [ERK Inhibitor III] | 102 | 101 | 95.3 (inactive) | 102 (inactive) |
| O.O=P1(N(CCCl)CCCl)NCCCO1 (configuration not stated) [Cyclophosphamide monohydrate] | 79.6 | 61.2 | 116 (inactive) | 103 (inactive) |
| O=c1c2ccccc2[se]n1-c1ccccc1 [Ebselen] | 102.1 ± 0.14 | 97.7 ± 1.2 | 102 (inactive) | 114 (inactive) |
| Cl.NCC#Cc1ccccc1 [3-Phenylpropargylamine hydrochloride] | 104 | 110 | 80.3 (inactive) | 102 (inactive) |
| CNC1CC(c2ccc(Cl)c(Cl)c2)c2ccccc21.Cl (configuration not stated) [Indatraline hydrochloride] | 84.1 | 85.9 | 110 (inactive) | 133 (inactive) |
| CCN1CC2(COC)CCC(O)C34C5CC6C(OC)CC(O)(C(CC23)C14)C5C6OC(C)=O (configuration not stated) [Condelphine] | 101 | 105 | 98.6 (inactive) | 102 (inactive) |
| O=[N+]([O-])C=Cc1ccc2c(c1)OCO2 [Syk Inhibitor III] | 37.1 | 33.2 | 122 (active) | 99.6 (inactive) |
| CC1Cc2c(Cl)cc(C(=O)NC(Cc3ccccc3)C(=O)O)c(O)c2C(=O)O1 (configuration not stated) [Ochratoxin A] | 107 | 92.7 | 103 (inactive) | 92.1 (inactive) |
| C[N+](C)(C)CC(=O)O.[Cl-] [Betaine hydrochloride] | 104 | 113 | 89.4 (inactive) | 82.7 (inactive) |
| NC(N)=Nc1ccc2[nH]c3c(c2c1)CC1(O)C2Cc4ccc(O)c5c4C1(CCN2CC1CC1)C3O5.O=C(O)C(F)(F)F.O=C(O)C(F)(F)F (configuration not stated) [Guanidinyl-naltrindole di-trifluoroacetate] | 93.6 | 83.5 | 104 (inactive) | 115 (inactive) |
| CCCn1c(C)c(C(=O)c2cccc3ccccc23)c2ccccc21 | 99.3 | 88.2 | 96.2 (inactive) | 100 (inactive) |
| CCN1CC2(COC)C(O)CC(OC)C34C5CC6(O)C(OC)C(O)C(OC(C)=O)(C5C6OC(=O)c5ccccc5)C(C(OC)C23)C14 (configuration not stated) [Aconitine] | 99.9 | 97.3 | 96.5 (inactive) | 94.5 (inactive) |
| CC12Cc3cn[nH]c3CC1CCC1C2CCC2(C)C1CCC2(C)O (configuration not stated) [Stanozolol] | 94.4 | 99.5 | 97.2 (inactive) | 87.3 (inactive) |
| CC12C(=O)OC(=O)C1(C)C1CCC2O1 (configuration not stated) [Cantharidin] | 20.6 ± 2.2 | 10.9 ± 0.21 | 210 (active) | 187 (active) |
| O=C([O-])Cc1ccccc1.[Na+] [Sodium Phenylacetate] | 96.8 | 103 | 96.8 (inactive) | 100 (inactive) |
| CCCN(CCC)C1Cc2cc(OC)c(OC)cc2C1.O=C(O)C=CC(=O)O | 103 | 107 | 97.7 (inactive) | 102 (inactive) |
| CCCN1CCCC2Cc3[nH]ncc3CC21.Cl (single isomer, unassigned; (-)) [(-)-Quinpirole hydrochloride] | 99.3 | 101 | 87.5 (inactive) | 100 (inactive) |
| NCC1(CC(=O)O)CCCCC1 [Gabapentin] | 104 ± 4.7 | 108 ± 6.5 | 94.7 (inactive) | 93.5 (inactive) |
| NCCCP(=O)(O)O [3-Aminopropylphosphonic acid] | 97.9 | 90.3 | 95.4 (inactive) | 101 (inactive) |
| O=C(O)C1C2CCC(O2)C1C(=O)O (configuration not stated) [Endothall] | 97.6 | 97.8 | 108 (inactive) | 129 (inactive) |
| CCN(C)C(=O)Oc1cccc(C(C)N(C)C)c1 (configuration not stated) [Rivastigmine] | 102 | 114 | 90 (inactive) | 105 (inactive) |

| SMILES | cell number [1] | cell number [2] | H1.0 immunofluorescence intensity [3] | H1.0 immunofluorescence intensity [4] |
| --- | --- | --- | --- | --- |
| CCCN(CCC)CCc1c[nH]c2ccc(C(N)=O)cc12.O=C(O)C=CC(=O)O [N,N-Dipropyl-5-carboxamidotryptamine maleate] | 99.4 | 104 | 97 (inactive) | 98.9 (inactive) |
| COc1cc(C(=O)OC2CC3CCC(C2)N3C)ccc1O (configuration not stated) [Fillalbin] | 101 | 93.9 | 98.2 (inactive) | 94.5 (inactive) |
| COC(C(=O)C(O)C(C)O)C1Cc2cc3cc(OC4CC(OC5CC(O)C(OC)C(C)O5)C(OC(C)=O)C(C)O4)c(C)c(O)c3c(O)c2C(=O)C1OC1CC(OC2CC(OC3CC(C)(O)C(OC(C)=O)C(C)O3)C(O)C(C)O2)C(O)C(C)O1 (configuration not stated) [Chromomycin A3] | 42.1 | 19.4 | 175 (active) | 196 (active) |
| NCCN(CCN)N(O)N=O [1,1-bis(2-aminoethyl)-2-hydroxy-3-oxotriazane] | 99.5 | 97.5 | 93.1 (inactive) | 95 (inactive) |
| O=C(O)C1CCN1 [L-azetidine-2-carboxylic acid] | 100 | 103 | 92.3 (inactive) | 92 (inactive) |
| Cl.Cl.NNCc1cccc(O)c1 [3-Hydroxybenzylhydrazine dihydrochloride] | 46.1 | 48.9 | 117 (inactive) | 104 (inactive) |
| NCC(CP(=O)(O)O)c1ccc(Cl)cc1 (configuration not stated) [Phaclofen] | 106 | 100 | 95.8 (inactive) | 79.9 (inactive) |
| CCCN1CC(CSC)CC2c3cccc4[nH]cc(c34)CC21.CS(=O)(=O)O (configuration not stated) [Pergolide mesylate] | 95.8 | 102 | 93.3 (inactive) | 112 (inactive) |
| CCC1(O)C(=O)OCc2c1cc1n(c2=O)Cc2cc3ccccc3nc2-1 (configuration not stated) [Camptothecin] | 54.2 ± 2.9 | 24 ± 1.1 | 128 (active) | 120 (inactive) |
| Cc1c(N)nc(C(CC(N)=O)NCC(N)C(N)=O)nc1C(=O)NC(C(=O)NC(C)C(O)C(C)C(=O)NC(C(=O)NCCc1nc(-c2nc(C(=O)NCCC[S+](C)C)cs2)cs1)C(C)O)C(OC1OC(CO)C(O)C(O)C1OC1OC(CO)C(O)C(OC(N)=O)C1O)c1cnc[nH]1.O=S(=O)([O-])O (configuration not stated) [Bleomycin sulfate] | 93.1 | 99.4 | 88.5 (inactive) | 99.1 (inactive) |
| CC(=O)NBr [N-Bromoacetamide] | 105 | 101 | 96.8 (inactive) | 90.3 (inactive) |
| NC(=O)CN1CC(O)CC1=O (configuration not stated) [Oxiracetam] | 101 | 111 | 89.7 (inactive) | 95.4 (inactive) |
| COC(=O)CC(O)(CCC(C)(C)O)C(=O)OC1C(OC)=CC23CCCN2CCc2cc4c(cc2C13)OCO4 (configuration not stated) [Harringtonine] | 56.5 | 29.9 | 107 (inactive) | 90 (inactive) |
| CCCN(CCC)C(=O)Cc1c(-c2ccc(Cl)cc2)nc2c(Cl)cc(Cl)cn12 | 103 | 105 | 102 (inactive) | 100 (inactive) |
| COC1C=C2CCN(C)C2C2c3cc4c(cc3C(=O)OC12)OCO4.O=[N+]([O-])O (configuration not stated) [Ungerine nitrate] | 100 | 107 | 96.5 (inactive) | 88.8 (inactive) |
| CN1CC[C@@]2(C)c3cc(OC(=O)Nc4ccccc4)ccc3N(C)[C@@H]12 | 103 | 90.6 | 106 (inactive) | 102 (inactive) |
| NCCCNCCSP(=O)(O)O [Amifostine] | 102.2 ± 1 | 104 ± 2.8 | 91.8 (inactive) | 98.1 (inactive) |
| CC(C)C1(NC(=O)C2CC3c4cccc5[nH]cc(c45)CC3N(C)C2)OC2(O)C3CCCN3C(=O)C(Cc3ccccc3)N2C1=O.CS(=O)(=O)O (configuration not stated) [Dihydroergocristine mesylate] | 100 | 110 | 91.4 (inactive) | 88.3 (inactive) |
| CCN(C)C(=O)Oc1cccc([C@H](C)N(C)C)c1.O=C(O)C(O)C(O)C(=O)O | 98.4 | 98.9 | 106 (inactive) | 96.1 (inactive) |
| CC(N)Cc1c[nH]c2ccc(O)cc12.O=C(O)C=CC(=O)O (stereo not drawn) [alpha-Methyl-5-hydroxytryptamine maleate] | 99.8 | 104 | 90.3 (inactive) | 87.9 (inactive) |
| CCCC[N+]1(C)C2CC(OC(=O)C(CO)c3ccccc3)CC1C1OC12.[Br-] (single isomer, unassigned; (-)) [(-)-Scopolamine,n-Butyl-, bromide] | 101 | 106 | 96 (inactive) | 109 (inactive) |
| O=[N+]([O-])c1ccc(O[C@@H]2O[C@H](CO)[C@@H](O)[C@H](O)[C@H]2F)c([N+](=O)[O-])c1 [2,4-Dinitrophenyl 2-fluoro-2-deoxy-beta-D-glucopyranoside] | 105 | 111 | 86.5 (inactive) | 93.2 (inactive) |
| Cl.c1ccc2c(c1)OCC(C1=NCCN1)O2 (configuration not stated) [Idazoxan hydrochloride] | 102 | 98.8 | 99.6 (inactive) | 99 (inactive) |
| CCCCCC=CCC=CCC=CCC=CCCCC(=O)NCCO [Anandamide (20:4, n-6)] | 103 | 94.1 | 99.2 (inactive) | 96.7 (inactive) |
